# Assay results from article PMC4552634, “A New Set of Chemical Starting Points with Plasmodium falciparum Transmission-Blocking Potential for Antimalarial Drug Discovery” (PLoS ONE, 2015).
# Read-outs that look alike come from different tables or passages of the source. Screen size: about 13,000 compounds; about 3,200 (25%) showed an effect of 50% or more. The list shows a part of the results.
# Tested on: P. falciparum stage V gametocytes
# Design: BacTiter-Glo ATP luminescence viability of purified stage V gametocytes in 384-well plates, per cent inhibition versus DMSO
# Settings: 48 h, 5 µM, inhibitor
Compound,% Inhibition,% Inhibition (% Inhibition)
COc1ccc(-n2ccnc2SCC(=O)Nc2cc(C(F)(F)F)ccc2Cl)c(OC)c1 [TCMDC-123822],7.482%,
Oc1cccc(Nc2ccnc3cc(-c4ccncc4)ccc23)c1 [TCMDC-138292],8.476%,
CC(C)c1ncc(-c2ccncc2)c(C2CCC(CNC(=O)c3cccnc3)CC2)n1 (centres unmarked) [TCMDC-124825],14.15%,
CCC(CC)(CCC#N)CN(C[C@@H](O)[C@H](Cc1ccccc1)NC(=O)OC(C)(C)C)S(=O)(=O)c1ccc(OC)cc1 [TCMDC-138270],4.425%,
CCOc1ccc(CN(CCc2ccc3c(c2)OCO3)Cc2cc(OC)ccc2O)cc1 [TCMDC-125607],58.7%,
Cc1cc(N(C)C)nc(Nc2ccc(NC(=O)c3ccc(Br)o3)cc2)n1 [TCMDC-124972],-1.025%,
CC(C)(C)C(=O)Nc1ccccc1Oc1ccc(Cl)cc1 [TCMDC-137332],6.336%,
CCC(CN1C(=O)C(c2ccccc2)(c2ccccc2)N=C1N)c1ccccc1 (centres unmarked) [TCMDC-136879],66.04%,
COc1cc(Cc2cnc(N)nc2N)ccc1OCC(=O)Nc1ccc(C)cc1 [TCMDC-138679],5.317%,
O=C(/C=C/c1ccc(Cl)c(Cl)c1)NCCCCCN1CCC(c2[nH]nc(-c3ccccc3)c2Br)CC1 [TCMDC-139448],-19.71%,
Cc1cc(NC(=O)c2cccs2)ccc1OC1CCN(Cc2ccc(C#N)cc2)C1 (centres unmarked) [TCMDC-133960],27%,
CC(C)(C)C1CCC(CC2=C(C(=O)O)c3ccccc3C2=O)CC1 (centres unmarked) [TCMDC-137496],8.625%,
COc1cc(C(=O)NCc2nn(CCN3CCC(N4CCCC4)CC3)cc2-c2ccc(Cl)c(Cl)c2)cc(OC)c1OC [TCMDC-141966],24.89%,
CN1CCN(CCCN(Cc2cccc(-c3cccc(CNCc4ccc5c(c4)OCO5)c3)c2)C(=O)CCC2CCCC2)CC1 [TCMDC-140556],67.58%,
COc1ccc2ncc(F)c(CCN3CC(O)C(CNCc4nc5c(cc4Cl)OCC(=O)N5)C3)c2n1 (centres unmarked) [TCMDC-136076],,36.95%
CC(=O)Nc1ccc(C(=O)Nc2cccc(-c3csc(-c4nc5ccccc5[nH]4)c3)c2)cn1 [TCMDC-132405],77.44%,
COCCNCc1ccc(-c2cccc(CNc3ccc(OC)cc3)c2)cc1 [TCMDC-140484],-1.116%,
COc1ccc2ncc(F)c(CCN3CC[C@@H](CNCc4cc5c(cn4)OCS5)C3)c2n1 [TCMDC-135643],33.53%,
CC(=O)c1c(Nc2c(C)cc(C)cc2C)oc(C)cc1=O [TCMDC-125654],7.725%,
CC(C)c1ccc(NC(=O)NCC2CCCN(CCCCCNC(=O)/C=C/c3ccc(Cl)c(Cl)c3)C2)cc1 (centres unmarked) [TCMDC-139519],58.09%,
CN(C)Cc1ccc2cc(NC(=O)c3ccc(-c4ccc(Cl)cc4)cc3)ccc2n1 [TCMDC-134644],5.45%,
Cc1cccc(Cl)c1S(=O)(=O)Nc1cccc(CCN2CCC(N3CCCCC3)CC2)c1 [TCMDC-134063],18.66%,

Compound,% Inhibition,% Inhibition (% Inhibition)
O=C1NC(=S)N/C1=C/C=C/c1ccc([N+](=O)[O-])o1 [TCMDC-125757],95.66%,
CN1CCC(N2CCN(C(=O)c3cccc(-c4cccc(-c5nc6ccccc6[nH]5)c4)c3)CC2)CC1 [TCMDC-132312],7.191%,
CCc1nnc2sc(-c3cccc(NC(=O)c4ccc(C)c([N+](=O)[O-])c4)c3)nn12 [TCMDC-125124],-17.45%,
COc1ccc2nc(N(CCCn3ccnc3)C(=O)C=Cc3cccs3)sc2c1 [TCMDC-124926],-10.06%,
COc1cccc2cc(C(=O)N[C@@H](CC(C)C)C(=O)N[C@H](/C=N/N3C(=O)CN(Cc4ccccc4)C3=O)CCc3ccccc3)oc12 [TCMDC-136198],-10.77%,
Cc1ccc(NC(=O)Nc2ccc(I)c(OCCN(C)C)c2)cc1Cl [TCMDC-139122],-20.44%,
COCCCC1C(=O)OC2CCCC21 (stereo not drawn) [TCMDC-131981],9.495%,
CN1CCN(c2ccnc3ccc(NC(=O)Nc4cccc(C#N)c4)cc23)CC1 [TCMDC-139323],13.5%,
Cc1cc(-c2ccc(NC(=O)Nc3ccc4nccc(N5CCN(C)CC5)c4c3)cc2C)cc(C)n1 [TCMDC-139355],10.84%,
O=C(N[C@@H](Cc1cc(F)cc(F)c1)[C@H](O)CNCc1cccc(C(F)(F)F)c1)c1cc(C2CCCC2)cc(N2CCCC2=O)c1 [TCMDC-134677],4.624%,
Cc1cc(N(C)C)nc(Nc2ccc(NC(=O)c3ccc(F)cc3)cc2)n1 [TCMDC-124723],5.364%,
O=C(Nc1ccc(N2CCN(C(=O)/C=C/c3ccccc3)CC2)c(Cl)c1)c1ccc([N+](=O)[O-])o1 [TCMDC-125229],0.8671%,
COc1ccccc1C1CCN(C2CCC(NC(=O)/C=C/c3ccc(F)c(F)c3)CC2)CC1 (centres unmarked) [TCMDC-133493],-77.67%,
O=C(Cc1c[nH]cn1)Nc1cccc(-c2ccc(-c3nc4cc(C(F)(F)F)ccc4[nH]3)s2)c1 [TCMDC-136945],84.53%,
CC(=O)N(C)C1CCN(Cc2cccc(-c3ccc(-c4nc5ccc(C(F)(F)F)cc5[nH]4)cc3)c2)C1 (centres unmarked) [TCMDC-133884],-40.19%,
O=[N+]([O-])c1ccc2c(-c3ccccc3)c(-c3ccccc3)n(O)c2c1 [TCMDC-137050],9.077%,
CN1CCC(NCc2cccc(-c3ccc(S(=O)(=O)NCCN4CCCC4)c(F)c3)c2)CC1 [TCMDC-132222],88.17%,
CCCCCn1c(Sc2ccc(C#N)c([N+](=O)[O-])c2)nnc1-c1cccc(Cl)c1 [TCMDC-135593],-8.18%,
COc1cc(C(=O)NC2CCN(Cc3ccccc3)CC2)ccc1-c1nc2cc(Cl)c(Cl)cc2[nH]1 [TCMDC-140078],-56.44%,
CCCCCCCCc1c(C)[nH]c(C)c(Br)c1=O [TCMDC-137437],29.73%,
COc1cc2c(c(Cl)c1OC)CCN(Cc1ccccc1)CC2c1ccc(C(N)=O)cc1 (stereo not drawn) [TCMDC-132074],48.86%,
COc1cccc(NC(=O)Nc2c(-c3cccc(C(F)(F)F)c3)c(C(F)(F)F)nn2C)c1 [TCMDC-124575],19.24%,

Compound,% Inhibition,% Inhibition (% Inhibition)
CC(C)n1ncc2c(C(=O)N3CCCc4ccccc43)cc(-c3ccccc3)nc21 [TCMDC-125456],70.11%,
Nc1cnc(C#Cc2cc3ncnc(N(CCN4CCOCC4)c4ccc(OCc5cccc(F)c5)c(Cl)c4)c3s2)cn1 [TCMDC-134752],42.15%,
Cc1cccc2[nH]c(-c3ccc(-c4ccc(CN5CCCCC5)cc4)cc3)nc12 [TCMDC-133901],-1.455%,
COc1ccc2nccc(N3CCC(SCCNCc4ccc5c(n4)NC(=O)CS5)C3)c2n1 (centres unmarked) [TCMDC-134285],-20.26%,
Cc1cc(=O)c(-c2ccc(Oc3cccc(Cl)c3)cc2)c(C)[nH]1 [TCMDC-137265],67.32%,
CCN1CCC(N(Cc2ccc(-c3ccc(C(F)(F)F)cc3)cc2)C(=O)Cn2c(SCc3ccc(F)cc3)nc(=O)c3c2CCC3)CC1 [TCMDC-140976],69.1%,
NC1CCCN(Cc2ccc(-c3ccc(-c4nc5ccc(F)cc5[nH]4)s3)cc2)C1 (centres unmarked) [TCMDC-133856],57.48%,
CN(C(=O)NCCc1ccccc1)C1CCN(CCCCCNC(=O)/C=C/c2ccc(Cl)c(Cl)c2)CC1 [TCMDC-139523],-13.13%,
COc1ccc2ncc(F)c(C(O)CN3CCC(NCc4ccc5c(n4)NC(=O)CO5)CC3)c2c1 (centres unmarked) [TCMDC-135531],,14.63%
O=C(Nc1ccc(-c2ccc(-c3nc4ccccc4[nH]3)s2)cc1)Nc1ccc(Cl)c(Cl)c1 [TCMDC-133283],1.039%,
COc1ccc2nccc([C@@H](O)CN3CCC(NC(=O)C(=O)c4c[nH]c5c(C)cccc45)CC3)c2c1 [TCMDC-141107],-28.63%,
Cc1sc(NC(=O)c2ccc([N+](=O)[O-])cc2Cl)c(C(N)=O)c1C [TCMDC-125749],-6.756%,
COc1cc2c(c(OC)c1OC)C[C@H]1c3c(cc4c(c3-2)OCO4)CCN1C [TCMDC-138525],-52.76%,
CN(C)C1CCN(CC#Cc2cc3ncnc(Nc4ccc(OCc5cccc(F)c5)c(Cl)c4)c3s2)CC1 [TCMDC-138804],11.68%,
CC(C)(C(=O)NCCC1CCN(CCCCCNC(=O)/C=C/c2ccc(Cl)c(Cl)c2)CC1)c1ccc(Cl)cc1 [TCMDC-140002],52.94%,
Cn1cncc1-c1ccc2ncnc(Nc3ccc(OCc4ccccc4)cc3)c2c1 [TCMDC-137504],-32.31%,
CC1(CCCCN2CCC(Cc3ccccc3)CC2)C(=O)Nc2ccccc21 (centres unmarked) [TCMDC-140796],0.5554%,
CC(C)Cc1cn(-c2nc(-c3nc4ccccc4[nH]3)cs2)c2ccncc12 [TCMDC-132419],3.094%,
CCCCCCCOc1ccc(NC(=O)Nc2ccc(Cn3ncc(N4CCCNCC4)c(Cl)c3=O)cc2)cc1 [TCMDC-133318],42.33%,
O=C(/C=C/c1ccc(Cl)c(Cl)c1)NCCCCCN1CCC(NS(=O)(=O)c2cc(Cl)cc(Cl)c2)CC1 [TCMDC-135905],1.117%,
CC(C)N1CCC(N(Cc2ccc(-c3ccc(Cl)cc3)cc2)C(=O)Cn2c(CCc3cccc(F)c3F)nc(=O)c3ccccc32)CC1 [TCMDC-141368],117.4%,
